hcDAF12 agonist: H. contortus DAF-12 activation, primary screen | HEK293 hcDAF-12 lit1-tk-luc reporter, luminescence; 0% DMSO, 100% Δ7-dafachronic acid | activation, % at 6.8 µM | hit rate 1.4% among 370,000;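 active = activation above the mean of all tested compounds plus 3 SD, cut at about 5.5% in these data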;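 note: 100% = response to 3 µM Δ7-dafachronic acid high control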
DAX1 inh-1: inhibits human nuclear receptor DAX1; P51843; HEK293 Gal4-DAX1 luciferase reporter, luminescence; inhibition, % at 6.75 µM; hit rate 0.99% among 340,000;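 active = inhibition above the mean over all tested compounds plus 3 SD, cut at about 4.2% in these data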;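 note: 0% = DAX1-transfected cells with DMSO and 100% = empty-vector control cells with DMSO; inhibition shows as a rise in luminescence from relieved DAX1 repression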
DAX1 inh-2: inhibitors of DAX1 repression of SF-1 activated StAR promoter. HEK293T StAR-luciferase reporter, SF-1/DAX-1 repression relief. inhibition, % at 6.8 µM. hit rate 1.1% among 370,000. AID 652010;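 active = inhibition above the mean over all tested compounds plus 3 SD, cut at about 3.6% in these data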;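 note: 0% = DAX-1 cells with DMSO and 100% = cells lacking DAX-1 with DMSO; higher inhibition means more luminescence from relief of DAX-1 repression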
ssDAF12 agonist: S. stercoralis DAF-12 activation, primary screen; HEK293 ssDAF-12/GRIP1 lit1-tk-luc reporter, luminescence; % of 3 µM dafachronic acid response; activation, % at 6.8 µM; hit rate 1% among 370,000; AID 652126;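 active = activation above the mean over all tested compounds plus 3 SD, cut at about 0.9% in these data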;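 note: 0% = DMSO-only wells and 100% = 3 µM delta7-dafachronic acid wells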
hgDAF12 agonist: hgDAF-12 agonism, primary luciferase screen; activation, % at 6.8 µM; hit rate 1.8% among 370,000; HEK293 GAL4-hgDAF12 UAS-luciferase reporter, agonist luminescence; normalized to butyrate control; AID 687014;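 active = activation above a cutoff set at the mean of all screened compounds plus 3 SD, cut at about 10% in these data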;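 note: 0% = DMSO wells and 100% = sodium butyrate wells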
DAX1 conf: NR0B1 (human) inhibition, confirmation; hit rate 87% among 2,400; inhibition, % at 6.8 µM; shares compounds with DAX1 inh-2; HEK293T StAR-promoter luciferase reporter, SF-1/DAX-1 repression; AID 652134;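 active = inhibition above the average of every tested compound plus 3 SD, cut at about 3.8% in these data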;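 note: 0% = DAX-1 cells with DMSO and 100% = no DAX-1 control cells with DMSO; active compounds raise luminescence by relieving repression of the StAR reporter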
Target sequence (P51843 whole entry, looked up): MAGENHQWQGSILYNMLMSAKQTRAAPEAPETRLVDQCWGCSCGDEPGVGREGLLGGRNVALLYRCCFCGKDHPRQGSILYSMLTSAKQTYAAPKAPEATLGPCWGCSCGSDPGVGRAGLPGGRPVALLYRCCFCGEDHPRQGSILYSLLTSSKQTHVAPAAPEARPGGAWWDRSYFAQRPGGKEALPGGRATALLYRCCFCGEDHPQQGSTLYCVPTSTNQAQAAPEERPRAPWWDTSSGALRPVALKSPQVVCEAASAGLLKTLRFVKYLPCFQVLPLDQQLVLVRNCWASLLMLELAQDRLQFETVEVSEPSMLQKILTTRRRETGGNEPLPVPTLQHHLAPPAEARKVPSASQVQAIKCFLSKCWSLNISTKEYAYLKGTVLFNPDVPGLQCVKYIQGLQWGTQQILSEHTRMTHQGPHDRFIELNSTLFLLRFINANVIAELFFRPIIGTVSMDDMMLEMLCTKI
SF1 AF2mut Luc: nonselective inhibitor or artifact in SF-1 mutant DAX1 counter-screen; hit rate 78% among 2,400; inhibition, % at 6.8 µM; HEK293 StAR-luciferase, SF-1 AF2 mutant, luminescence; shares compounds with DAX1 inh-2; AID 652136;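 active = inhibition above the mean of all tested compounds plus 3 SD, cut at about 3% in these data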;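 note: 0% = DAX-1 transfected cells with DMSO and 100% = cells without DAX-1 with DMSO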
LXR ag: counter-screen for hcDAF-12 agonists: agonists of human LXR-beta | shares compounds with hcDAF12 agonist | HEK293 Gal4-LXR tk-luc reporter, luminescence, 24 h; normalized: DMSO 0%, positive control 100% | activation, % at 6.8 µM | 3,400 tested, under 10 active | AID 743027;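 active = mean percent activation of the reporter above a cutoff set as the average over tested compounds plus their standard deviation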
hcDAF12 conf: hcDAF-12 agonism, confirmation assay; hit rate 61% among 3,400; HEK293 hcDAF-12 lit1-tk-luc reporter, luminescence; % of Δ7-dafachronic acid response; activation, % at 6.8 µM; shares compounds with hcDAF12 agonist;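 active = mean activation across triplicate tests above the threshold derived from the earlier primary screen, cut at about 5.5% in these data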;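 note: 0% = DMSO only wells and 100% = 3 µM Δ7-dafachronic acid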
An asterisk follows results filed as active. Most compounds without a hit are left out; they make up all but 4.1% or so of the library.

Results for Cc1ccc(N=C/C(C(=O)C(F)(F)F)=C(\O)c2ccco2)cc1Cl ?
hcDAF12 agonist: 17.8*; DAX1 inh-1: 1.8; DAX1 inh-2: 5.2*; ssDAF12 agonist: 1.4*; hgDAF12 agonist: 16.3*; DAX1 conf: 16.3*; SF1 AF2mut Luc: 8.7*; LXR ag: 1.4; hcDAF12 conf: 10.2*

Results for COc1ccc2c(c1)CN1C(=O)N(Cc3ccc(F)cc3)S(=O)(=O)CC21 (stereo not drawn) ?
hcDAF12 agonist: -0.2; DAX1 inh-2: -0.5; ssDAF12 agonist: -0.9; hgDAF12 agonist: 0.8

What do the screens show for `O=C1c2ccccc2S(=O)(=O)N1CC1CC(c2ccccc2Cl)=NO1` (stereo not drawn)?
hcDAF12 agonist: 8.7*; DAX1 inh-1: 3.0; DAX1 inh-2: 5.5*; ssDAF12 agonist: 0.6; hgDAF12 agonist: 15.4*; DAX1 conf: 11.0*; SF1 AF2mut Luc: 8.1*; LXR ag: 0.9; hcDAF12 conf: 13.2*

How did COc1c(O)cc2oc(-c3ccc(O)cc3)cc(=O)c2c1O do in these assays?
hcDAF12 agonist: 9.6*; DAX1 inh-1: 0.4; DAX1 inh-2: 5.2*; ssDAF12 agonist: 0.5; hgDAF12 agonist: 11.1*; DAX1 conf: 10.5*; SF1 AF2mut Luc: 1.9; LXR ag: 1.6; hcDAF12 conf: 6.8*

Results for O=C(Nc1ccc2c(c1)OCCO2)c1ccccc1Cl ?
hcDAF12 agonist: 7.2*; DAX1 inh-1: 1.9; DAX1 inh-2: 9.0*; ssDAF12 agonist: 0.0; hgDAF12 agonist: 11.7*; DAX1 conf: 16.0*; SF1 AF2mut Luc: 9.4*; LXR ag: 1.5; hcDAF12 conf: 8.1*

Results for CN(C)c1ccc(/C=N/NC(=O)c2ccco2)cc1 ?
hcDAF12 agonist: 10.3*; DAX1 inh-1: 0.1; DAX1 inh-2: 4.6*; ssDAF12 agonist: 1.2*; hgDAF12 agonist: 13.5*; DAX1 conf: 13.8*; SF1 AF2mut Luc: 7.1*; LXR ag: 0.9; hcDAF12 conf: 5.4

What do the screens show for `COC(=O)C1=C(C(=O)OC)[C@@]2([C@H](Cc3ccc(C)cc3)Nc3ccccc3)C=C[C@@H]1O2`?
hcDAF12 agonist: -3.3; ssDAF12 agonist: -2.4; hgDAF12 agonist: -2.1

What do the screens show for `O=c1[nH]c2ccccc2cc1-c1nnn(-c2ccc(Cl)c(Cl)c2)n1`?
hcDAF12 agonist: 4.3; DAX1 inh-1: -0.1; DAX1 inh-2: 0.2; ssDAF12 agonist: 0.1; hgDAF12 agonist: 1.7

Results for Clc1ccc(-c2cn3c(n2)-c2ccccc2C3)cc1Cl ?
hcDAF12 agonist: 16.5*; DAX1 inh-1: 2.2; DAX1 inh-2: 5.9*; ssDAF12 agonist: 2.0*; hgDAF12 agonist: 19.5*; DAX1 conf: 9.2*; SF1 AF2mut Luc: 6.4*; LXR ag: 1.8; hcDAF12 conf: 14.8*

How did O=C(OC12CCCN(C1)/C(=C/c1cccc(Cl)c1)C2)c1ccno1 (stereo not drawn) do in these assays?
hcDAF12 agonist: -1.1; DAX1 inh-2: -0.2; ssDAF12 agonist: -1.4; hgDAF12 agonist: 2.5

Results for Cc1cc(C)c(NC(=O)C2CCCN2CCO)c(C)c1 (stereo not drawn) ?
hcDAF12 agonist: 0.8; DAX1 inh-1: 1.4; DAX1 inh-2: 1.3; ssDAF12 agonist: -1.0; hgDAF12 agonist: -0.1

How did CCC(CC)c1nnc(NC(=O)c2ccc3ccccc3n2)s1 do in these assays?
hcDAF12 agonist: 10.8*; DAX1 inh-1: 2.3; DAX1 inh-2: 4.6*; ssDAF12 agonist: 2.1*; hgDAF12 agonist: 9.9; DAX1 conf: 10.2*; SF1 AF2mut Luc: 6.8*; LXR ag: 0.9; hcDAF12 conf: 11.1*

What do the screens show for `CCc1ccc(Nc2ncc3c(n2)CC(c2ccc(OC)cc2)CC3=O)cc1` (stereo not drawn)?
hcDAF12 agonist: 1.1; DAX1 inh-1: -0.3; DAX1 inh-2: -1.1; ssDAF12 agonist: -0.5; hgDAF12 agonist: -1.2

Screening data: PubChem BioAssay, The Scripps Research Institute Molecular Screening Center
